Shown are actives, neighbours in structure and some others; about 3% of the full set was active somewhere.
TSHR agonist – activates the human thyroid stimulating hormone receptor; P16473; HEK293-CNG-TSHR cells (CNG channel as cAMP sensor), membrane potential dye, cAMP; Potency, µM (titrated, usually from 57.1 µM), hits mostly activators; 73,000 tested, 0.48% active; AID 926; active = well fitted activation curve with a large enough effect in the main read-out, with a control signal flat, not every such curve was filed as active; inconclusive = small, poorly fitted or top-dose-only effect, or a change in a side signal; inactive = no such curve, though single readings can be large or run the other way; reference of the percent scale not stated here;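 note: the control signal comes from parental cells without the receptor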
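cAMP rise detected as CNG-channel membrane depolarization by fluorescent dye (emission 590 nm), 30 min after compound, following 60 min dye loading containing 100 uM RO 20-1724 at room temperature. Cells: TSHR/CNG HEK 293, with parental CNG HEK 293 as control.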
Caspase-1 inhib – allosteric or competitive inhibitors of human caspase-1 | Caspase-1 enzyme, Ac-WEHD-AFC fluorogenic rate | Potency, µM (highest dose often 57.5 µM), actives largely listed as inhibitors | 75,000 tested, 0.03% active
HEK293 cAMP ctrl – raises cAMP in parental HEK293 cells, TSHR agonist counter-screen; parental HEK293 CNG cAMP sensor, membrane potential fluorescence; Potency, µM (titrated, usually from 57.1 µM), actives largely listed as activators; 73,000 tested, 2.5% active; note: nearly all actives have a fitted effect of over 55% in size
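Parental HEK 293 cells stably expressing a cAMP-gated CNG channel were loaded with membrane potential dye containing 100 uM RO 20-1724 for 60 min. Compound added for 30 min; depolarization read as fluorescence intensity at 590 nm.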
15-hLO-2 inh – blocks human 15-lipoxygenase 2 activity | O15296 | purified 15hLO-2, xylenol orange hydroperoxide absorbance | Potency, µM (top dose mostly 57.1 µM), most hits filed as inhibitors | 110,000 tested, 0.56% active; note: nearly all actives have a fitted effect of over 60% in size
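Read-out: hydroperoxide product oxidises ferrous iron, measured as xylenol orange complex via the 573-to-405 nm absorbance ratio after 30 min. Reaction: 50 nM enzyme, 15 min compound preincubation, 45 uM arachidonic acid, 90 min RT, Hepes pH 7.5 with Triton X-100.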
Caspase-7 inhib – blocks human caspase-7 allosterically or competitively; recombinant caspase-7, Ac-DEVD-AFC fluorescence rate; Potency, µM (doses to about 57.5 µM), hits mostly inhibitors; 75,000 tested, 0.02% active; AID 889; active = well fitted inhibition curve with a large enough effect in the main read-out, with a control signal flat, not every such curve was filed as active; inconclusive = small, poorly fitted or top-dose-only effect, or a change in a side signal
15-hLO inh – 15-hLO (ALOX15) enzyme inhibition; purified 15hLO-1, xylenol orange hydroperoxide absorbance; 74,000 tested, 1.4% active; P16050; Potency, µM (titrated, usually from 57.1 µM), usual class: inhibitors; AID 887; note: nearly all actives have a fitted effect of over 55% in size
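Hydroperoxide formed from arachidonic acid (50 uM) by purified human 15hLO-1 (40 nM) oxidizes ferrous iron, and the ferric-xylenol orange complex is read at 573 versus 405 nm. Compounds were preincubated 15 min; reaction ran 6 min at room temperature.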
A number is an active result; [ ] = another dose, or the depositor's remark. Unless noted, calls come from the whole dose curve; as a rule, active = well fitted curve in the direction sought with a large enough effect; inconclusive = small, poorly fitted or top-dose-only effect, or another doubt; inactive = no such curve, though single readings can be large; an effect the other way counts as inactive or inconclusive.

Screening COC(=O)c1ccc(OC)c(CSc2nnc(COc3cccc(C)c3)o2)c1 returned TSHR agonist inconclusive, Caspase-1 inhib inactive, HEK293 cAMP ctrl inconclusive, 15-hLO-2 inh inactive, Caspase-7 inhib inactive and 15-hLO inh inactive.
For CCOC(=O)CSc1nc2ccccc2c(=O)n1CC1COc2ccccc2O1 (stereo not drawn) the results were TSHR agonist inconclusive, Caspase-1 inhib inactive, HEK293 cAMP ctrl inconclusive, 15-hLO-2 inh inactive, Caspase-7 inhib inactive and 15-hLO inh inactive.
For COc1ccc(-c2cc(C(F)F)n3ncc(C(=O)N4CCN5CCCC5C4)c3n2)cc1 (stereo not drawn) the results were TSHR agonist inconclusive, HEK293 cAMP ctrl 15.8µM, 15-hLO-2 inh inactive, Caspase-7 inhib inconclusive and 15-hLO inh inactive.
Screening COc1ccccc1CNc1nc(-c2cccnc2)nc2ccccc12 returned TSHR agonist inconclusive, Caspase-1 inhib inactive, HEK293 cAMP ctrl inconclusive, 15-hLO-2 inh inactive, Caspase-7 inhib inactive and 15-hLO inh 25.1µM.
Screening Cc1ccc(C)c(N2CCN(S(=O)(=O)c3ccc4c(c3)OCCO4)CC2)c1 returned TSHR agonist 25µM, Caspase-1 inhib inactive, HEK293 cAMP ctrl inactive, 15-hLO-2 inh inactive, Caspase-7 inhib inactive and 15-hLO inh inactive.
Screening Cc1cccc2cc(CN(Cc3nnnn3Cc3ccco3)C3CCCC3)c3nnnn3c12 returned TSHR agonist inconclusive, Caspase-1 inhib inactive, HEK293 cAMP ctrl 10µM, 15-hLO-2 inh inactive, Caspase-7 inhib inactive and 15-hLO inh inactive.
For COc1ccc(OC)c(C2CC(=O)N3CN(c4ccccc4)CSC3=C2C#N)c1 (stereo not drawn) the results were TSHR agonist inactive, Caspase-1 inhib inactive, HEK293 cAMP ctrl inactive, 15-hLO-2 inh 10µM, Caspase-7 inhib inactive and 15-hLO inh inconclusive.
Cc1ccc(OCC(=O)Nc2ccc(-c3nc4ncccc4o3)cc2)c(C)c1 was read as TSHR agonist 15.8µM, Caspase-1 inhib inactive, HEK293 cAMP ctrl inactive, 15-hLO-2 inh inactive[2.29 µM], Caspase-7 inhib inactive and 15-hLO inh inactive.
`COc1ccc(CNc2ncncc2-c2ccccc2CN(C)C)c(OC)c1` gave TSHR agonist inactive, Caspase-1 inhib inactive, HEK293 cAMP ctrl inactive, 15-hLO-2 inh inactive, Caspase-7 inhib inactive and 15-hLO inh inactive.
For COc1ccc(NC2CS(=O)(=O)CC2NCc2ccco2)cc1 (stereo not drawn) the results were TSHR agonist inactive, Caspase-1 inhib inactive, HEK293 cAMP ctrl inactive, 15-hLO-2 inh inactive, Caspase-7 inhib inactive and 15-hLO inh 16µM.
For CC(C)(C)n1nnnc1C(c1cccs1)N1CCCc2ccccc21 (stereo not drawn) the results were TSHR agonist inconclusive, Caspase-1 inhib inactive, HEK293 cAMP ctrl 15.8µM, 15-hLO-2 inh inactive, Caspase-7 inhib inactive and 15-hLO inh inactive.
NC(=O)c1cccc(N)c1 was read as TSHR agonist inactive, Caspase-1 inhib inactive, HEK293 cAMP ctrl inactive, 15-hLO-2 inh inactive[0.0915 µM], Caspase-7 inhib inactive and 15-hLO inh inactive.
`Cc1cc(C(=O)Nc2ccccc2C(F)(F)F)no1` gave TSHR agonist inactive, Caspase-1 inhib inactive, HEK293 cAMP ctrl inactive, 15-hLO-2 inh inactive, Caspase-7 inhib inactive and 15-hLO inh inactive.
Screening COc1ccc(N2Cc3cccc(C(=O)NC(C)CCc4ccco4)c3C2=O)cc1 (stereo not drawn) returned TSHR agonist inactive, Caspase-1 inhib inactive, HEK293 cAMP ctrl inactive, 15-hLO-2 inh inactive, Caspase-7 inhib inactive and 15-hLO inh 20µM.
COC(=O)c1ccccc1NC(=O)COc1ccccc1 was read as TSHR agonist inconclusive, Caspase-1 inhib inactive, HEK293 cAMP ctrl 32µM, 15-hLO-2 inh inactive, Caspase-7 inhib inactive and 15-hLO inh inactive.
Screening Fc1ccc(Nc2ccnc(-c3ccccc3C(F)(F)F)n2)cc1 returned TSHR agonist inactive, Caspase-1 inhib inactive, HEK293 cAMP ctrl inactive, 15-hLO-2 inh inactive, Caspase-7 inhib inactive and 15-hLO inh inactive.
`COc1ccccc1-c1nccc(NCc2ccccc2)n1` gave TSHR agonist inconclusive, Caspase-1 inhib inactive, HEK293 cAMP ctrl inconclusive, 15-hLO-2 inh inactive, Caspase-7 inhib inactive and 15-hLO inh inactive.
`COc1ccccc1NC(=O)c1cc(Cl)ccc1NC(=O)c1ccco1` gave TSHR agonist inconclusive, Caspase-1 inhib inactive, HEK293 cAMP ctrl 25.1µM, 15-hLO-2 inh inactive, Caspase-7 inhib inactive and 15-hLO inh inactive.
`Cc1ccc2c(c1)NC(=O)C(CC(=O)NCCCN1CCCC1)O2` (stereo not drawn) gave TSHR agonist inactive, Caspase-1 inhib inactive, HEK293 cAMP ctrl inactive, 15-hLO-2 inh inactive, Caspase-7 inhib inactive and 15-hLO inh inactive.
Screening COc1ccc(C2CC(=O)N3CN(c4ccc(C)c(Cl)c4)CSC3=C2C#N)cc1 (stereo not drawn) returned TSHR agonist inactive, Caspase-1 inhib inactive, HEK293 cAMP ctrl inactive, 15-hLO-2 inh 16µM, Caspase-7 inhib inactive and 15-hLO inh inconclusive.
Screening CC1CN(S(=O)(=O)c2cn(C)c(=O)n(C)c2=O)CC(C)O1 (stereo not drawn) returned TSHR agonist 39.8µM, Caspase-1 inhib inactive, HEK293 cAMP ctrl inactive, 15-hLO-2 inh inactive, Caspase-7 inhib inactive and 15-hLO inh inactive.
Cc1ccc(C)c(S(=O)(=O)NCC(=O)Nc2sc3c(c2C(N)=O)CCC(C)C3)c1 (stereo not drawn) was read as 15-hLO-2 inh inactive.
`COC(=O)c1c(NC(=O)c2ccco2)sc(C)c1C` gave HEK293 cAMP ctrl inactive, 15-hLO-2 inh inactive, Caspase-7 inhib inactive and 15-hLO inh inactive.
Screening CCn1c(Cc2ccccc2)nnc1SCC(=O)Nc1nc2ccccc2s1 returned TSHR agonist inactive, Caspase-1 inhib inactive, HEK293 cAMP ctrl inactive, 15-hLO-2 inh inactive, Caspase-7 inhib inactive and 15-hLO inh 25.1µM.
`O=C(c1cccc(F)c1)N1CCC2(CCCN(c3ccc(-c4ccccc4)cc3)C2)CC1` gave TSHR agonist inactive, Caspase-1 inhib inactive, HEK293 cAMP ctrl inactive, 15-hLO-2 inh inactive, Caspase-7 inhib inactive and 15-hLO inh inactive.
O=C(NCc1ccco1)C(c1ccco1)N(CCc1ccccc1)C(=O)Cn1nnc2ccccc21 (stereo not drawn) was read as TSHR agonist inconclusive, Caspase-1 inhib inactive, HEK293 cAMP ctrl 16µM, 15-hLO-2 inh inactive, Caspase-7 inhib inactive and 15-hLO inh inactive.
Screening O=C1NCCCC2c3c(cc(Br)c(O)c3Br)OC12N1CCOCC1 (stereo not drawn) returned TSHR agonist inactive, Caspase-1 inhib inactive, HEK293 cAMP ctrl inactive, 15-hLO-2 inh inactive, Caspase-7 inhib inactive and 15-hLO inh inactive.
Screening COc1ccc(CNc2nc(-c3cccnc3)nc3ccccc23)c(OC)c1 returned TSHR agonist inconclusive, Caspase-1 inhib inactive, HEK293 cAMP ctrl inconclusive, 15-hLO-2 inh inactive, Caspase-7 inhib inactive and 15-hLO inh inactive.
COc1ccc(C(=O)CSc2nnc(Cc3ccccc3)o2)cc1 was read as Caspase-1 inhib inactive, HEK293 cAMP ctrl inactive, 15-hLO-2 inh inactive, Caspase-7 inhib inactive and 15-hLO inh inactive.
O=C(O)C1CC(=O)N(CCC23CC4CC(CC(C4)C2)C3)C(=Nc2ccccc2)S1 (stereo not drawn) was read as TSHR agonist inactive, Caspase-1 inhib inactive, HEK293 cAMP ctrl inactive, Caspase-7 inhib inconclusive and 15-hLO inh inactive.
